Compound activity (PubChem)
The list is not random: actives were taken first. Their share in the collection is about 21%.
DT40 TDP1 CPT = growth inhibition of DT40 Tdp1-/-;hTDP1 cells with camptothecin (screen for TDP1 inhibitors) | Potency, µM (top dose mostly 46.2 µM), for the others: at the top dose activity change, negative = growth inhibition, most hits filed as inhibitors | chicken DT40 Tdp1-/-;hTDP1 cells + 20 nM CPT, ATP luminescence, 48 h | 12% of 420,000 active; also: potency is read from the fitted curve at half-maximal effect; % is scaled to controls: 0 for no effect and ±100 for the full control effect; nearly all actives have a fitted effect of over 55% in size
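Cell growth measured by CellTiter-Glo luminescence after a minimum 48 h, 37 C compound exposure with 20 nM CPT in Tdp1-knockout DT40 cells stably expressing hTDP1, seeded 400/well; qHTS titration format.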
D3 antag = antagonists of human D3 dopamine receptor. P35462. D3R cells, DiscoveRx beta-arrestin luminescence, antagonist mode; active compounds read low. max response, negative = inhibition, %. 2.5% of 360,000 active; in the data active = max response below about -50%; inconclusive = no clear call, values can overlap the other calls; also: % is scaled to controls: 0 for no effect and ±100 for the full control effect
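Cells expressing the human receptor were seeded at 1500 cells/well, incubated overnight at 37 degrees C in 5% CO2, then exposed to library compounds with dopamine controls for 90 minutes at 37 degrees C before luminescent detection.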
ClpP mod = qHTS Assay for Activators of ClpP | ATP-dependent Clp protease proteolytic subunit (Bacillus subtilis (strain 168)), P80244 | purified B. subtilis ClpP, FRET peptide cleavage, 20 min | Potency, µM (highest dose often 57.5 µM), without a hit: at the top dose activity change, negative = active | 1.9% of 340,000 active | AID 651965, 2013; active = well fitted falling curve with a large enough effect; inconclusive = small, poorly fitted or top-dose-only effect; inactive = no such curve, though single readings can be large or run the other way; also: potency is read from the fitted curve at half-maximal effect; the source files actives as falling curves though it sought activators and does not explain the sign; nearly all actives have a fitted effect of over 65% in size
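FRET quenching reversal measured ClpP activation: 10 microg/mL B. subtilis ClpP at pH 8 with the FRET-FV decapeptide, read at 430 nm after 320 nm excitation. The 20-min minus 0-min signal was scaled between DMSO/no-enzyme wells and ADEP (5.8 microM final).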
IL-1B inflam inh = blocks inflammasome-driven IL-1 beta release; activity change, % at 57.5 µM; THP-1 LPS/ATP IL-1B secretion, AlphaLISA, 16 h; active compounds read low; 4.7% of 360,000 active; in the data active = activity change below about -50%; inconclusive = mostly about -30% to -49%; also: % is scaled to controls: 0 for no effect and ±100 for the full control effect
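THP-1 cells pretreated 1 hr with compounds (up to 57.5 uM final), then stimulated with LPS (250 ng/mL final) plus ATP (1.25 mM final); secreted IL-1B measured by AlphaLISA after 16 hr, decreased signal indicating inhibition.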
DT40 TDP1 no CPT = qHTS for Inhibitors of human tyrosyl-DNA phosphodiesterase 1 (TDP1): qHTS in cells in absence of CPT; DT40 Tdp1-/- hTDP1 cells, no CPT, ATP luminescence, 48 h; Potency, µM (top dose mostly 46.2 µM), for the others: at the highest dose activity change, negative = growth inhibition, actives largely listed as inhibitors; AID 686978, 2013; 15% of 420,000 active; also: potency is read from the fitted curve at half-maximal effect; % is scaled to controls: 0 for no effect and ±100 for the full control effect; nearly all actives have a fitted effect of over 55% in size
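DT40 Tdp1-/-;hTDP1 cells, no CPT (DMSO vehicle only), 400 cells/well; compounds pin-transferred; ≥48 hr, 37 °C; CellTiter-Glo 30 min RT dark, luminescence read.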
D3 ag = activates the human D3 dopamine receptor. P35462. D3R DiscoveRx beta-arrestin cells, luminescence, 90 min. max activation, %. 0.58% of 410,000 active. AID 652048; in the data active = max activation above about 30%; also: 0% is about no effect
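Agonist mode: compounds and dopamine controls were applied to plated cells for 90 min at 37 degrees C after an overnight attachment at 1500 cells/well. Luminescent read-out followed 30 - 60 minutes at room temperature with DiscoveRx detection reagent.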
An asterisk follows results filed as active; ? = inconclusive; . = no result shown. Unless noted, calls follow the shape of the dose curve; as a rule, active = well fitted inhibition curve with a large enough effect; inconclusive = small, poorly fitted or top-dose-only effect; inactive = flat fitted curve, though single readings scatter.

SMILES	DT40 TDP1 CPT	D3 antag	ClpP mod	IL-1B inflam inh	DT40 TDP1 no CPT	D3 ag
Cc1nc2c(C#N)cnn2c2c1CCN(Cc1ccccc1)N2C	1.1%	-6.0	.	-5.0	?	-1.9
COc1ccc(C(C)(C)C)cc1NC(=O)Cn1cnnn1	0.6%	11.4	0.4%	8.8	-1.6%	0.4
CCOC(=O)c1ccc(O)cc1	2.8%	.	.	.	0.8%	8.0
CS(=O)(=O)c1nc(S(=O)(=O)c2ccc(Cl)cc2)c(NCCCn2ccnc2)s1	5.3%	-11.1	-0.8%	-56.2*	20.0%	1.7
O=C(C1Cc2ccccc2CN1S(=O)(=O)c1ccccc1[N+](=O)[O-])N1CCOCC1 (configuration not stated)	20.6µM*	?	1.9%	3.7	?	-28.1
O=C(NCc1ccco1)C1CC(c2cccc([N+](=O)[O-])c2)=NO1 (configuration not stated)	?	1.6	-4.5%	17.2	?	-6.1
Cc1c(NC(=O)CN2c3cccc4cccc(c34)S2(=O)=O)c(=O)n(-c2ccccc2)n1C	-12.0%	-16.3	-15.7%	-4.2	-14.1%	-15.3
COc1ccc(NC(=O)c2cc([N+](=O)[O-])ccc2N2CCCCC2)cc1	20.6µM*	-1.5	.	18.0	20.6µM*	-1.0
COc1ccc(/C=N/n2cnc3c([nH]c4ccc(F)cc43)c2=O)cc1CN1CCCC1	5.17µM*	-10.4	-0.3%	32.7	3.26µM*	-4.3
COc1ccc2nc(NC(=O)c3ccc(S(=O)(=O)N4CCC(C)CC4)cc3)sc2c1	2.5%	.	2.0%	.	?	-1.4
NC1C(O)OC(CO)[C@@H](O)[C@@H]1O[C@H]1O[C@@H](C(=O)O)C(O)C(O)C1O (some centres not stated)	16.0%	.	.	.	7.1%	.
CC(CCc1ccccc1)NCc1ccc(Cl)cc1Cl (configuration not stated)	?	?	2.3%	-70.4*	?	-3.1
O=C(c1ccccc1Br)N(Cc1ccco1)Cc1ccco1	13µM*	.	-3.4%	.	14.6µM*	10.3
O=C(C[n+]1cccc2ccccc21)c1ccc(NC(=O)c2ccccc2)cc1	8.2µM*	-22.7	-2.0%	0.0	6.51µM*	-11.3
COc1cccc(/C=C/c2ccccn2)c1O	1.1%	-8.5	-10.4%	-5.3	6.8%	5.9
CN(Cc1ccc(Cl)cc1)C(CCc1ccccc1)C(=O)NC1CCCCC1 (configuration not stated)	?	-60.3*	-0.3%	43.2	14.6µM*	-16.9
COCCn1c(=O)c(-c2cccc(C#N)c2)nc2cnc(N3CCOCC3)nc21	-24.7%	.	.	.	-1.0%	.
COc1ccc(OC)c(NC(=O)Cn2cnc3c(cnn3-c3ccccc3)c2=O)c1	-10.9%	-20.5	-0.8%	12.2	-19.3%	-6.3
Cc1ccc2onc(CNC(=O)NCc3ccccc3)c2c1	-28.2%	.	-2.5%	.	-1.7%	7.2
COC(=O)C1=C(COc2ccccc2)NC(=O)NC1c1ccc(Br)cc1 (configuration not stated)	?	?	2.3%	?	?	-24.0
COc1ccc(N(C(=O)CNC(=O)c2cccs2)C(C(=O)NC2CCCC2)c2cccnc2)cc1 (configuration not stated)	2.5%	0.9	.	-10.4	-5.1%	4.4
O=C(Nc1ccc(Cl)cc1Cl)c1cccc(N2C(=O)C=CC2=O)c1	1.03µM*	-85.0*	-0.7%	0.0	0.581µM*	-6.1
COc1cccc(NC(=O)Nc2ccc(C(C)(C)C)cc2)c1	?	5.9	.	-66.3*	23.1µM*	2.4
O=C(N1CCCC1)C12CC3CC(CC(Cl)(C3)C1)C2	?	1.6	1.0%	24.7	?	5.6
CC(C)NC(=O)NC(=O)COC(=O)c1ncc(Cl)c(Cl)c1Cl	-5.4%	0.9	.	-62.9*	-6.5%	-7.8
SMILES	DT40 TDP1 CPT	D3 antag	ClpP mod	IL-1B inflam inh	DT40 TDP1 no CPT	D3 ag
O=C1C(c2cccc(Br)c2)N(CCc2ccccc2)C(=O)CN1C1CCCCC1 (configuration not stated)	-22.3%	.	-0.5%	.	-18.3%	5.4
CC(=O)Nc1ccc(/C=C(\C#N)C(=O)NC2CCCCC2)cc1	-8.8%	7.8	.	-85.5*	?	-2.5
COc1ccc(C(O)c2ncc(-c3ccccc3OC)[nH]2)cc1 (configuration not stated)	?	20.1	-6.8%	-7.8	-4.7%	11.1
Clc1ccc(-n2cnc3c(Cl)ncnc32)cc1Cl	4.61µM*	-23.7	-12.0%	?	6.51µM*	-1.9
Brc1ccc2ncnc(Nc3ccc(N4CCOCC4)cc3)c2c1	11.6µM*	16.5	-1.7%	-16.4	9.2µM*	1.8
Cc1ccc2nc(Cl)c3cc(C(=O)NCCCN4CCCC4)sc3c2c1	5.8µM*	-59.5*	.	-20.1	5.8µM*	-11.5
CCCNC(=O)c1ccc(N2CCC3(CC2)CC(c2cccc(Br)c2)=NO3)c(NC(=O)c2ccc(Br)cc2)c1	-14.6%	7.9	?	-23.8	-15.9%	14.5
CCOCCCNC(=O)CN1CCN(S(=O)(=O)c2ccc3c(c2)CCC3)CC1	-0.1%	22.1	0.7%	15.2	-20.7%	-0.1
Cc1ccccc1NC(=O)c1cccc(N2C(=O)C3C4CCC(C4)C3C2=O)c1 (configuration not stated)	5.8%	13.0	1.3%	13.4	6.1%	-20.1
Cc1c(-n2c(SCC(=O)O)nnc2-c2ccccc2Cl)c(=O)n(-c2ccccc2)n1C	-2.7%	4.9	35.5µM*	29.3	0.2%	-1.5
CCOc1cccc2sc(N(CCCN(C)C)C(=O)Cc3ccccc3)nc12	-3.2%	4.0	-1.5%	-26.3	22.4%	-11.1
C[C@H]1COc2c(N3CCN(C)CC3)c(F)cc3c(=O)c(C(=O)O)cn1c23	?	20.8	4.9%	-9.3	9.2µM*	11.5
CC(C)S(=O)(=O)N1CCCC(c2cc(C(=O)NCc3cccnc3)no2)C1 (configuration not stated)	-23.4%	-15.3	1.8%	0.0	-8.5%	-8.9
CC(c1nccs1)N(C)C(=O)CCc1nnc(-c2ccc(-c3ccccc3)cc2)o1 (configuration not stated)	14.6µM*	3.5	4.4%	?	-85.0%	6.0
COc1cccc(/C=N/NC(=O)c2ccc(-n3cnnn3)cc2)c1	-3.8%	11.1	.	-8.3	-16.6%	-2.2
